BL2 CD40 inh = inhibitors of CD40-induced NF-kB signaling, primary screen, BL2 cells, luciferase reporter, single point. CD40L-induced, 4 h. inhibition, % at 10 µM. 83,000 compounds, 0.94% hits. AID 1053188, 2014;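 active means mean inhibition of at least 50% with a set share of replicates also reaching that level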;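 further: 0% = neutral control wells and 100% = IKK inhibitor VII at 50 µM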
Starred values were filed as active, the others as inactive; [ ] = dose if it differs, or a comment. The sample as a whole holds a higher share of hits than the screen did.

SMILES	BL2 CD40 inh
Cc1cnc(NC(=O)c2cc3c(s2)CCCC3)s1	65*
Cc1csc(N=Nc2ccc(N(C)C)cc2)[n+]1[O-]	80*
CN1c2ccc(-c3ccccc3F)cc2[C@H]2[C@H](CCN2C(=O)NC2CCCCC2)[C@@H]1CO	-1
CCN(CC(=O)Nc1ccc(NC(C)=O)cc1)C(=O)C1CCCN(C(=O)c2ccc(Cl)cc2)C1 (configuration not stated)	28*
CCCNC(=O)N1C[C@@H]2[C@H](c3ccccc31)[C@@H](CO)N2Cc1ccccc1F	1[25 µM]
O=C(O)C[C@H]1C[C@H]2c3cc(NS(=O)(=O)c4ccc(F)cc4)ccc3O[C@H]2[C@H](CO)O1	11[25 µM]
O=C(C[C@H]1C[C@@H]2c3cc(NC(=O)C4CCC4)ccc3O[C@@H]2[C@H](CO)O1)NCc1ccccn1	1[25 µM]
C[C@@H]1CN([C@@H](C)CO)C(=O)c2ccccc2-c2ccccc2CO[C@@H]1CN(C)S(=O)(=O)c1cn(C)cn1	1[25 µM]
C[C@@H]1CN([C@@H](C)CO)C(=O)c2cc(NC(=O)Nc3ccc(C(F)(F)F)cc3)ccc2O[C@@H](C)CCCCO[C@H]1CN(C)S(=O)(=O)c1ccc(Cl)cc1	13[25 µM]
O=C(Nc1cccc(-c2cn3ccccc3n2)c1)c1cnccn1	-25
C[C@@H]1CN([C@H](C)CO)C(=O)Cc2cc(NS(=O)(=O)c3ccccc3)ccc2O[C@H]1CN(C)Cc1ccc(Cl)c(Cl)c1	42
CC1(C)Oc2ccc(C#N)cc2C(N2CCCC2=O)C1O (configuration not stated)	-2[25 µM]
c1coc(-c2nnc(-c3ccc4c(c3)OCO4)o2)c1	-46
CC(C)(C)N1CC(c2nc3ccccc3n2Cc2ccccc2)CC1=O (configuration not stated)	14
O=C(C[C@@H]1C[C@H]2c3cc(NC(=O)c4cccnc4)ccc3O[C@H]2[C@@H](CO)O1)NCc1cc(F)ccc1F	-16[25 µM]
Cc1cc(C)nc(NC(N)=NCCc2c[nH]c3ccccc23)n1	66*
COc1ccc(S(=O)(=O)Nc2ccc3c(c2)C(=O)N([C@H](C)CO)C[C@@H](C)[C@@H](CN(C)Cc2ccc(C(F)(F)F)cc2)OCCCC[C@H](C)O3)cc1	58*[25 µM]
Oc1ccc2ccccc2c1CNc1cnc2ccccc2c1	54*
CO[C@@H]1CN(C)C(=O)c2ccc(NC(=O)C3CCC3)cc2OC[C@H](C)N(C)C[C@@H]1C	1
C[C@H](CO)N1C[C@H](C)[C@H](CN(C)Cc2ccc(C(=O)Nc3ccccc3N)cc2)Oc2c(NS(=O)(=O)c3ccc(Cl)cc3)cccc2C1=O	-33[25 µM]
C[C@H]1CN([C@@H](C)CO)C(=O)CCCn2nncc2CO[C@@H]1CN(C)C(=O)CCC(F)(F)F	-1[25 µM]
COc1ccc(S(=O)(=O)Nc2ccc3c(c2)[C@@H]2C[C@@H](CC(=O)N(C)C)O[C@@H](CO)[C@@H]2O3)cc1	4[25 µM]
COc1cccc(S(=O)(=O)N2C[C@H](O)COC[C@@H]3O[C@H](CC(=O)NCCCN4CCOCC4)CC[C@H]32)c1	-9[25 µM]
O=S(=O)(Nc1cccnc1)c1ccc2c(c1)OCCO2	3
N#C[C@@H]1[C@@H](c2ccccc2-c2cccc(F)c2)[C@H](CO)N1C(=O)NC1CCCC1	-3
SMILES	BL2 CD40 inh
C[C@H](CO)N1C[C@H](C)[C@H](CN(C)C(=O)Nc2cccc(C(F)(F)F)c2)OCc2ccccc2-c2c(n(C)c3ccccc23)C1=O	37[25 µM]
COc1ccccc1CN1CC[C@@H]2[C@H]1c1cc(-c3ccc(C(=O)N(C)C)cc3)ccc1N[C@@H]2CO	-10
C[C@H]1CN([C@@H](C)CO)C(=O)c2cc(NC(=O)Nc3ccc(C(F)(F)F)cc3)ccc2O[C@H]1CN(C)S(=O)(=O)c1ccc(Cl)cc1	12
C[C@@H]1CN([C@@H](C)CO)C(=O)c2c(c3ccccc3n2C)-c2ccccc2CO[C@@H]1CN(C)C(=O)C1CC1	-11
CC(=O)c1cccc(NC(=O)/C=C/c2ccc(S(=O)(=O)N3CCOCC3)cc2)c1	8
CC(NCC(O)COCCC12CC3CC(CC(C3)C1)C2)c1ccccc1 (configuration not stated)	86*
COc1ccc2c3c(n(C)c2c1)[C@H](CO)N(C(=O)Nc1ccc(F)cc1)CC31CCN(C(=O)Nc2c(C)noc2C)CC1	19[25 µM]
Cc1cc(C)c2c(N)c(C(=O)NN)sc2n1	-14
O=C(NC[C@@H]1[C@H](c2ccccc2)[C@@H](CO)N1C(=O)Cc1ccncc1)C1CCC1	5[25 µM]
Cn1c(=O)c2[nH]c(SCCN3CCCCC3)nc2n(C)c1=S	7
CC(C)NC(=O)Nc1ccc2c(c1)C(=O)N(C)C[C@H](C)[C@@H](CN(C)S(C)(=O)=O)O2	4
Cc1nn2c(NCCN(C)C)c3c(nc2c1-c1ccccc1)CCCC3	-78
COc1cccc(C(=O)Nc2ccc3c(c2)OC[C@@H](C)N(CCc2ccccc2)C[C@@H](C)[C@H](OC)CN(C)C3=O)c1	3[25 µM]
Cc1noc(C)c1NC(=O)N(C)C[C@H]1Oc2cc(C#CCN(C)C)ccc2S(=O)(=O)N([C@@H](C)CO)C[C@H]1C	1[25 µM]
CC1Cc2ccccc2N1c1ncnc(N)c1[N+](=O)[O-] (configuration not stated)	54*
COc1cccc(S(=O)(=O)N(C)C[C@H]2OCc3ccccc3-c3c(n(C)c4ccccc34)C(=O)N([C@@H](C)CO)C[C@H]2C)c1	61*[25 µM]
O=C(Nn1cnnc1)c1cc2c(s1)CCCC2	-1
COc1cccc(/C=C/C(=O)OCC(=O)NC2CCCCCCC2)c1	5
O=C1C[C@@H](c2ccccc2)C(=O)N[C@@H](c2ccccc2)C/C=C\C[C@H](c2ccccc2)N1	-10[25 µM]
CC(=O)c1cc(-c2ccccc2)n(CC(=O)NCc2cccs2)c1C	54*
O=C(c1cccc(F)c1)N1CC2(C1)[C@H](c1ccccc1)[C@H](CO)N2Cc1ccccn1	2[25 µM]
COc1ccc(S(=O)(=O)Nc2ccc3c(c2)C(=O)N([C@@H](C)CO)C[C@H](C)[C@H](CN(C)Cc2ccc(C(F)(F)F)cc2)OCCCC[C@H](C)O3)cc1	59*[25 µM]
O=C(Nc1ccc(F)cc1)N1C[C@@H]2N[C@H](C1)C2c1ccc(-c2ccccc2F)cc1 (some centres not stated)	-4
CCn1c(-c2ccccc2)c(C(=O)CCl)c2ccccc21	22
COc1ccc2[nH]cc(C3N4CC5(C)CN3CC(C)(C4)C5=O)c2c1 (configuration not stated)	8
O=C1CCCN1c1ccc(S(=O)(=O)Nc2ccc3c(c2)OCCO3)cc1	19

Screening data (PubChem BioAssay)
